We go through 8 compounds from PubChem BioAssay (Tox21).

The nature of assay [1]: qHTS assay to identify small molecule agonists of the androgen receptor (AR) signaling pathway in the presence of an antagonist - cell viability counter screen (AID 1259379). Also: nearly all actives have a fitted effect of over 25% in size. Also: potency is read from the fitted curve at half-maximal effect. As to activity change, negative = cytotoxicity: series mostly up to about 92 µM. A digest of the protocol:
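MDA-kb2 human breast carcinoma cells (stable MMTV-luciferase, AR/GR responsive) were seeded 3,000 cells/well, pre-incubated 5 hr at 37C without CO2, then given 3.0uM nilutamide and compounds at 15 concentrations for 16 hr. Viability was read by CellTiter-Fluor fluorescence.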
In general terms: qHTS replaces the single test concentration by a dilution series.

Assay [2] is described as follows: qHTS assay to identify small molecule agonists of the estrogen receptor beta (ER-beta) signaling pathway - cell viability counter screen (AID 1259380). Also: nearly all actives have a fitted effect of over 30% in size. Also: potency is read from the fitted curve at half-maximal effect. A digest of the protocol:
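ER-beta-UAS-bla HEK293T cells in medium with 2% charcoal-stripped FBS were preincubated 6 hr at 37C, dosed with compound in DMSO for 16 hr, then after the bla read, CellTiter-Glo was added for 30 min at room temperature; luminescence recorded.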

The target of assay [3] is Androgen receptor (Homo sapiens) (UniProt P10275). The assay is described as follows: qHTS assay to identify small molecule agonists of the androgen receptor (AR) signaling pathway in the presence of an antagonist (AID 1259381; calls by dose curve; also: nearly all actives have a fitted effect of over 15% in size). The method in brief:
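MDA-kb2 human breast carcinoma cells carrying an MMTV-luciferase reporter (AR- and GR-responsive) were treated with compounds at 15 concentrations plus 3.0uM final nilutamide for 16hr at 37C without CO2; luminescence was read after ONE-Glo addition.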

The nature of assay [4]: qHTS assay to identify small molecule antagonists of the estrogen receptor beta (ER-beta) signaling pathway - cell viability counter screen (AID 1259382). Also: nearly all actives have a fitted effect of over 55% in size. Also: potency is read from the fitted curve at half-maximal effect.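 As to activity change, negative = cytotoxicity: HEK293T cells carrying ER-beta-UAS-bla reporter stimulated with estradiol; series mostly up to about 92 µM.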 A digest of the protocol: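 ER-beta-UAS-bla HEK293T cells (2,000/well, 2% charcoal-stripped FBS) were pre-incubated 6 hr at 37C, then given compound plus 1nM final 17-beta-estradiol for 16 hr. Viability was read in the same wells by CellTiter-Glo luminescence after 30 min at room temperature.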

Assay [5] has as its target Estrogen receptor (Homo sapiens) (UniProt P03372). Description: qHTS assay to identify small molecule agonists of the estrogen receptor alpha (ER-alpha) signaling pathway in the presence of an antagonist (AID 1259383; calls by dose curve; also: top concentration of the series differs between compounds; nearly all actives have a fitted effect of over 15% in size). A digest of the protocol: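 VM7Luc4E2 cells (endogenous full-length ER-alpha, 4×ERE-luciferase) were precultured 5 days in phenol red-free medium with 10% charcoal-stripped FBS, given 10.0nM ICI-182,780 (final), then treated with compounds at 15 concentrations for 22hr at 37C; luminescence read with ONE-Glo.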

Assay [6] is described as follows: qHTS assay to identify small molecule agonists or antagonists of the thyroid stimulating hormone receptor (TSHR) signaling pathway - wild type cell line counter screen (AID 1259384; calls by dose curve; also: potency is read from the fitted curve at half-maximal effect). The method in brief: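 Wild-type HEK293 cells were plated 18 h at 37 C/5% CO2, pin-dosed with compound plus Ro20-1724 medium, held 30 min at room temperature, then given cAMP-d2 and anti-cAMP-cryptate; fluorescence was read after 1 h. Fifteen concentrations, triplicate.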

The target in assay [7] is Thyrotropin receptor (Homo sapiens) (UniProt P16473). Description: qHTS assay to identify small molecule antagonists of the thyroid stimulating hormone receptor (TSHR) signaling pathway (AID 1259385; calls by dose curve; also: nearly all actives have a fitted effect of over 20% in size; also: potency is read from the fitted curve at half-maximal effect). The method in brief:
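TSHR-HEK293 cells were plated and held 18 h at 37C/5% CO2, then given compound plus Ro20-1724 and stimulated with TSH at 1.5 ng/mL final. After 30 min at room temperature, cAMP was detected with cAMP-d2/anti-cAMP-cryptate (1 h) by fluorescence.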

The nature of assay [8]: qHTS assay to identify small molecule agonists of the estrogen receptor alpha (ER-alpha) signaling pathway in the presence of an antagonist - cell viability counter screen (AID 1259386).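 Also: cells exposed to compounds for 22 h at 37 °C before the viability read; nearly all actives have a fitted effect of over 30% in size.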 Also: potency is read from the fitted curve at half-maximal effect. As to activity change, negative = cytotoxicity: series mostly up to about 92 µM. A digest of the protocol: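 VM7Luc4E2 cells (endogenous full-length ER-alpha, 4×ERE-luciferase) were held 5 days in phenol red-free medium with 10% charcoal-stripped FBS, plated, then given 10.0nM ICI-182,780 and compounds at 15 concentrations for 22hr at 37C; viability read by CellTiter-Fluor fluorescence.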

The nature of assay [9]: qHTS assay to identify small molecule agonists of the TGF-beta/Smad signaling pathway - cell viability counter screen (AID 1346829). Also: nearly all actives have a fitted effect of over 45% in size. Also: potency is read from the fitted curve at half-maximal effect. As to activity change, negative = cytotoxicity: top concentration of the series differs between compounds. A digest of the protocol:
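Tox21 qHTS format: SBE-bla HEK 293T cells treated with DMSO-dissolved compounds for 5 hr; CellTiter-Glo luminescence after 30 min at room temperature.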

Assay [10] can be described thus: qHTS assay to identify small molecule agonists of the TGF-beta/Smad signaling pathway (AID 1346859; active = well fitted activation curve with a large enough effect in the signal ratio in the repeat runs, not every such curve was filed as active; the % refers to the signal ratio; also: series mostly up to about 77 µM). A digest of the protocol: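 HEK 293T cells stably carrying a beta-lactamase reporter driven by the Smad binding element were seeded overnight, exposed to DMSO-dissolved compounds for 5 hr at 37 C, 5% CO2, then loaded with FRET substrate for 2 hr at room temperature.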

For assay [11], the target named is Thyrotropin-releasing hormone receptor (Homo sapiens) (UniProt P34981). Description: qHTS assay to identify small molecule antagonists of the thyrotropin-releasing hormone receptor (TRHR) signaling pathway (AID 1346877; active = well fitted inhibition curve with a large enough effect in the repeat runs, not every such curve was filed as active; also: potency is read from the fitted curve at half-maximal effect; as to activity, negative = inhibition: series mostly up to about 51 µM). The method in brief:
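TRHR-expressing HEK293 cells were seeded, cultured 18 h at 37 °C, then loaded with calcium dye for 2 h. Compounds were pre-incubated 5 min at room temperature before 1 nM TRH (final) was added, and kinetic fluorescence was recorded for 3 min.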

Assay [12] can be described thus: Human pregnane X receptor (PXR) small molecule agonists, qHTS cell viability counter screen (AID 1346977). Also: nearly all actives have a fitted effect of over 50% in size. Also: potency is read from the fitted curve at half-maximal effect. The method in brief:
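PXR-Luc HepG2 cells in medium with 5% charcoal-stripped FBS were pre-incubated 5hr, then exposed to compounds for 24hr at 37C. Viability was read in the same wells by CellTiter-Fluor fluorescence, reagent added after 23hr with a 1hr incubation.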

Assay [13] can be described thus: Caspase-3/7 induction in HepG2 cells by small molecules, qHTS assay (AID 1346978). Also: nearly all actives have a fitted effect of over 15% in size. Also: potency is read from the fitted curve at half-maximal effect. The method in brief: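 Wild-type HepG2 cells (2,000/well) were settled 5 h at 37 C, 5% CO2, then exposed to compounds in DMSO for 17 h. Caspase-3/7 activity was read by luminescence 30 min after adding Caspase-Glo 3/7 reagent at room temperature.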
Assay [14] is described as follows: Caspase-3/7 induction in CHO-K1 cells by small molecules, qHTS cell viability counter screen (AID 1346979). Also: nearly all actives have a fitted effect of over 35% in size. Also: potency is read from the fitted curve at half-maximal effect. The method in brief:
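Wild-type CHO-K1 cells were seeded at 1,500 per well, rested 5hr at 37 C, then exposed to compounds in DMSO. After 16hr, CellTiter-Fluor reagent was added and fluorescence read 1hr later as the viability measure.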

Assay [15] is described as follows: qHTS assay to identify small molecule antagonists of the progesterone receptor (PR) signaling pathway - cell viability counter screen (AID 1346798). Also: nearly all actives have a fitted effect of over 50% in size. Also: potency is read from the fitted curve at half-maximal effect. As to activity change, negative = cytotoxicity: series mostly up to about 92 µM. The method in brief: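 PR-UAS-bla HEK293T cells in medium with 2% charcoal-stripped FBS were treated with compounds plus R5020 for 16 hr at 37C. Cell viability was then read by CellTiter-Glo luminescence after 30 min at room temperature in the same wells.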

A short description of assay [16]: qHTS assay to identify small molecule antagonists of the TGF-beta/Smad signaling pathway - cell viability counter screen (AID 1346824). Also: nearly all actives have a fitted effect of over 50% in size. The method in brief: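 SBE-bla HEK 293T cells were plated overnight at 37 C, then given compounds in DMSO plus TGF-beta1 (added as 0.25 ng/mL solution) for 5 hr. After the bla read, CellTiter-Glo was added to the same wells and luminescence read after 30 min at room temperature.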

Assay [17] deals with Thyrotropin-releasing hormone receptor (Homo sapiens) (UniProt P34981). The assay is described as follows: qHTS assay to identify small molecule agonists of the thyrotropin-releasing hormone receptor (TRHR) signaling pathway (AID 1346891; calls by dose curve; also: series mostly up to about 58 µM). The method in brief:
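TRHR-expressing HEK293 cells were plated 18 h at 37 °C/5% CO2, loaded with calcium dye 2 h at 37 °C, then given compound in DMSO; fluorescence was read kinetically for 3 min at 1 s intervals.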

The target of assay [18] is Progesterone receptor (Homo sapiens) (UniProt P06401). The assay is described as follows: qHTS assay to identify small molecule agonists of the progesterone receptor (PR) signaling pathway (AID 1346784; calls by dose curve; also: nearly all actives have a fitted effect of over 30% in size). A digest of the protocol: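 PR-UAS-bla HEK 293T cells carrying a UAS-driven beta-lactamase reporter were seeded in medium with 2% charcoal-stripped FBS, preincubated 6 hr at 37C, then exposed to compounds in DMSO for 16 hr; agonism was read by LiveBLAzer B/G FRET fluorescence.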
Sequence of Progesterone receptor (Homo sapiens) (P06401 whole entry, looked up): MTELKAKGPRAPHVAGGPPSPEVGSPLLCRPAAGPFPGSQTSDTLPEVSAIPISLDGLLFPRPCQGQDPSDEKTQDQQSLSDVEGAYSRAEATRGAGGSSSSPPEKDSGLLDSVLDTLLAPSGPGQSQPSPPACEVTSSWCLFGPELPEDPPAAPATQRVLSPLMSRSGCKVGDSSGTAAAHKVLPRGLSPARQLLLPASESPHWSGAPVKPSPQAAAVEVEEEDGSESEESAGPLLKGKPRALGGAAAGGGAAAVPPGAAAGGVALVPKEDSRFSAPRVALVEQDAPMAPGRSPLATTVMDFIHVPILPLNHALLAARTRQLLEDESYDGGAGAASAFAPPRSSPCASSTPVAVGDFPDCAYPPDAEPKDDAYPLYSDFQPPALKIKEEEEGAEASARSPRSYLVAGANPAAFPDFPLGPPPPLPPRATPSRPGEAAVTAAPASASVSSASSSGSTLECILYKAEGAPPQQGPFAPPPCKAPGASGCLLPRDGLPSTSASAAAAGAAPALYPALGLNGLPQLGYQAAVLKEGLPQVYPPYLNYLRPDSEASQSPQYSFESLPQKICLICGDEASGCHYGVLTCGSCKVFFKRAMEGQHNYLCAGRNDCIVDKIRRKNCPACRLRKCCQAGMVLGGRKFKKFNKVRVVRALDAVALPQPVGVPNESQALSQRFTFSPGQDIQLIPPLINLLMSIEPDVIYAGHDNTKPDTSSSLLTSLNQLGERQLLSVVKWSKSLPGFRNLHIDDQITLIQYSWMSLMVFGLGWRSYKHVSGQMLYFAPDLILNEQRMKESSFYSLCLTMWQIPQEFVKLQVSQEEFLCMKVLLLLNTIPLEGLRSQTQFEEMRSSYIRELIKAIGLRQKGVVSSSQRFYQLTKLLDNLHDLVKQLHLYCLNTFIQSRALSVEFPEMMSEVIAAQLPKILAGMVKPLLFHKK

The target is the same in assay [19]. The assay is described as follows: qHTS assay to identify small molecule antagonists of the progesterone receptor (PR) signaling pathway (AID 1346795; active = well fitted inhibition curve with a large enough effect in the signal ratio in the repeat runs, not every such curve was filed as active; the % refers to the signal ratio; also: potency is read from the fitted curve at half-maximal effect). The method in brief: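 PR-UAS-bla HEK293T cells carrying a UAS-driven beta-lactamase reporter were plated in medium with 2% charcoal-stripped FBS and rested 6 hr at 37C. Compounds were added with 1 nM R5020 (final) for 16 hr, then FRET substrate loaded 2 hr at room temperature.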

Assay [20] in a line: qHTS assay to identify small molecule agonists of the progesterone receptor (PR) signaling pathway - cell viability counter screen (AID 1346799; calls by dose curve; also: nearly all actives have a fitted effect of over 45% in size). The method in brief: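 PR-UAS-bla HEK293T cells, 3,000 per well in medium with 2% charcoal-stripped FBS, were preincubated 6 hr at 37C, then exposed to compounds for 16 hr; viability was read as CellTiter-Glo luminescence after 30 min at room temperature.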

A number with no mark means an inactive call. Records with an inconclusive call do not appear. Active and inactive are the calls of the source. Unless noted, calls follow the shape of the dose curve; as a rule, active = well fitted curve in the direction sought with a large enough effect in the repeat runs; inconclusive = weak or mixed curves; inactive = no such curve, though single readings can be large; an effect the other way counts as inactive or inconclusive.
% is scaled to controls: 0 for no effect and ±100 for the full control effect.

Sequence of Thyrotropin receptor (Homo sapiens) (P16473 whole entry, looked up): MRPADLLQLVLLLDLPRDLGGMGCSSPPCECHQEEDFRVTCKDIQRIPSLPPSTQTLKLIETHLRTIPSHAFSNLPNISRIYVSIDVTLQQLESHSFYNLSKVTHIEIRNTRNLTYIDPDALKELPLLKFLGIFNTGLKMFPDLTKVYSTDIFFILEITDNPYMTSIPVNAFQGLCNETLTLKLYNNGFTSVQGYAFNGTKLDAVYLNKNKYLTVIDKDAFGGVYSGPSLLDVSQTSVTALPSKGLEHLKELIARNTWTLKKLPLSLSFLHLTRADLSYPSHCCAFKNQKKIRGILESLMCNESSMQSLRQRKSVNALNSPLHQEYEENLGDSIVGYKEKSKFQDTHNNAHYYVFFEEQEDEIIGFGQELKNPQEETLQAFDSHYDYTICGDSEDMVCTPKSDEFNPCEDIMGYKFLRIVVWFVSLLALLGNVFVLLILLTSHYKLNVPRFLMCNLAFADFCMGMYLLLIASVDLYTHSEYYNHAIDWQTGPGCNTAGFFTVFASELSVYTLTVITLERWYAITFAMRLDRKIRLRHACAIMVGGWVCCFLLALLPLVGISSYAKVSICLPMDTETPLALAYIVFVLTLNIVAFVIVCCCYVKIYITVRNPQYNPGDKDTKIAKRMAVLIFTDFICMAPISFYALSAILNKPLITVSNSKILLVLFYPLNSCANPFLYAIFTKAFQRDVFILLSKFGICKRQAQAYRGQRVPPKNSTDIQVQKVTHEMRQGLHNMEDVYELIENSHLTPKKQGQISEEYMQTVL
Sequence of Thyrotropin-releasing hormone receptor (Homo sapiens) (P34981 whole entry, looked up): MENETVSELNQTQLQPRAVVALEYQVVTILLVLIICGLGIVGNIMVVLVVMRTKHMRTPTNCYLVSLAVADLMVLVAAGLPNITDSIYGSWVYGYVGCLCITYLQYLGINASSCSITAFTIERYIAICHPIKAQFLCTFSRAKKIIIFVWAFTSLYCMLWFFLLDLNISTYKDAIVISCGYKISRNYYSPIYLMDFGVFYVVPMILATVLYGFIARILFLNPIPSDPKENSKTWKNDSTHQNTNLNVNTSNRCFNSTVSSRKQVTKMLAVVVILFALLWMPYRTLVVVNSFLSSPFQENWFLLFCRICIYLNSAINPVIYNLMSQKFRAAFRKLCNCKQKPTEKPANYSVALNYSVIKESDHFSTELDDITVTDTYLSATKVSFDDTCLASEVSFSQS
Sequence of Androgen receptor (Homo sapiens) (P10275 whole entry, looked up): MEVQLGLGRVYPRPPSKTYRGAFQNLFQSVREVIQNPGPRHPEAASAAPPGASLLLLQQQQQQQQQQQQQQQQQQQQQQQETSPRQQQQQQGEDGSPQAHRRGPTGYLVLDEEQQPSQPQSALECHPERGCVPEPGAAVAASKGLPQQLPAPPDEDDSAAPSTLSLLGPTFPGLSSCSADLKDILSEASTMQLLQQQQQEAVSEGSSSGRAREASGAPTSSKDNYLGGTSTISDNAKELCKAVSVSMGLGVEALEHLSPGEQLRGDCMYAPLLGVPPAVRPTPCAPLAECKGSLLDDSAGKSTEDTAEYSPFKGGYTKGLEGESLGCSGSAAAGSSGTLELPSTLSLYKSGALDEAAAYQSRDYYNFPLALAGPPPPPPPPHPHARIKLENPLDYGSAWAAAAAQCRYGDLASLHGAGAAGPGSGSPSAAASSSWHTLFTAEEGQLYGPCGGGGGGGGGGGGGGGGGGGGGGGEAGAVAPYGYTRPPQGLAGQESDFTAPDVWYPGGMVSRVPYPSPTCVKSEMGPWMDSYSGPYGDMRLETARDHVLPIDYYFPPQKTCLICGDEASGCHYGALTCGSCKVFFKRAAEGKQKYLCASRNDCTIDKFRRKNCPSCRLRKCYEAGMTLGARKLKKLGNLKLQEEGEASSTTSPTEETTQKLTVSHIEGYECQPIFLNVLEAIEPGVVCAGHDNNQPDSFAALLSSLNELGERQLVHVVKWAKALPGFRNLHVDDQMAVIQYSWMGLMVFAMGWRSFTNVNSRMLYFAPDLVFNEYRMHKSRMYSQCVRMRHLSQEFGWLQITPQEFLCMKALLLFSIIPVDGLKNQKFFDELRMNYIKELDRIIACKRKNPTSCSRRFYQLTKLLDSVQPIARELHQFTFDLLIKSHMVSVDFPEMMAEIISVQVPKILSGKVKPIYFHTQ
Sequence of Estrogen receptor (Homo sapiens) (P03372 whole entry, looked up): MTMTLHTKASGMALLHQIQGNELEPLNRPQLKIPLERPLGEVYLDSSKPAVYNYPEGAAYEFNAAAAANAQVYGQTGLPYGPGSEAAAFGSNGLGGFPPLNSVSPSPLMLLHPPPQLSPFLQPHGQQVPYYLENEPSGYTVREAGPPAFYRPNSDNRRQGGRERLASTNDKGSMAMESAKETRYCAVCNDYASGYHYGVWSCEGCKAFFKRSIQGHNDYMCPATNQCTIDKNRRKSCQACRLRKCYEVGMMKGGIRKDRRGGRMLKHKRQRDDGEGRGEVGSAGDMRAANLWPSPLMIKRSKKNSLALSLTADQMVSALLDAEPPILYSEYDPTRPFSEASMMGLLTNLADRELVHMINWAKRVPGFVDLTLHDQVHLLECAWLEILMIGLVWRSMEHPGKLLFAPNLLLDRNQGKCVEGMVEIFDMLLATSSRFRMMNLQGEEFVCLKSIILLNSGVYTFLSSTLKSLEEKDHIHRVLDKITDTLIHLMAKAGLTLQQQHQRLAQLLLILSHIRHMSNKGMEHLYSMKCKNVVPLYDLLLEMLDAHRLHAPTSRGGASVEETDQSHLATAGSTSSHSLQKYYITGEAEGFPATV

Turning to `Cc1ccc(S(=O)(=O)C(I)I)cc1`, the Potency in [1] was 68.6 µM (active); in assay [2], 21.7 µM (active); in [4], 30.6 µM (active); in assay [6], 9.69 µM (active); in assay [7] it was 68.6 µM (active); in assay [8] it was 68.6 µM (active). Besides, the Potency in assay [9] was 49 µM (active); in assay [11], 10.7 µM (active); in [12], 27.3 µM (active); in assay [14], 15.4 µM (active). For the same compound, the Potency entry in [3], in [5] and in [13] was “inactive” throughout. The call in [10] was inactive.
With `Cc1cc(F)ccc1-c1cc(N2CC[C@@H](O)[C@H]2CO)ncc1N(C)C(=O)C(C)(C)c1cc(C(F)(F)F)cc(C(F)(F)F)c1`, the Potency in [1] is 53.6 µM (active); in assay [2], 47.8 µM (active); in [4] it was 53.6 µM (active); in [12] it was 38 µM (active); in assay [13], 38 µM (active); in assay [14], 24 µM (active). Further, the Potency result in assay [3], in assay [5], in assay [6], in [7], in [8] and in assay [15] was “inactive” each time. Also, the Potency entry in assay [16], in [9], in assay [11] and in assay [17] was “inactive” throughout.
In the case of `O[Si](c1ccccc1)(c1ccccc1)c1ccccc1`, the Potency entry in assay [1], in [3], in assay [6], in assay [7], in assay [8] and in assay [15] was “inactive” each time. Besides, the Potency entry in assay [16], in [9], in assay [12] and in [13] was “inactive” in each case. Further, the Potency in assay [2] is 48.6 µM (active); in assay [14], 30.6 µM (active). The outcome in assay [18] and in assay [10] was inactive.
For `COC(=O)c1ccc([N+](=O)[O-])cc1`, the Potency result in assay [1], in assay [2], in assay [3], in assay [4], in [6] and in [7] was “inactive” in each case. Also, the Potency entry in [8], in [15], in assay [16], in assay [9], in [11] and in assay [17] was “inactive” throughout. Besides, the Potency entry in assay [12], in assay [13] and in assay [14] was “inactive” each time. Further, the compound was classed as inactive in assay [10].
Regarding `N#Cc1nc(Cl)c(Cl)c(Cl)c1Cl`, the Potency in assay [1] was 24.3 µM (active); in [2], 15.4 µM (active); in assay [4], 30.6 µM (active); in assay [15], 24.3 µM (active); in [12], 48.6 µM (active); in assay [14], 1.72 µM (active). Also, the Potency result in assay [3], in [6], in [7], in assay [16], in assay [9] and in assay [11] was “inactive” in each case. The Potency entry in [17] and in [13] was “inactive” throughout. Moreover, in assay [10], the outcome was inactive.
`C/C(=N\[Si](C)(C)C)O[Si](C)(C)C`: the Potency result in assay [1], in assay [2], in assay [3], in assay [4], in assay [8] and in [19] was “inactive” throughout. The Potency result in [15], in assay [20], in assay [16], in [9], in assay [11] and in assay [17] was “inactive” each time. Further, the Potency result in assay [12], in assay [13] and in [14] was “inactive” each time. The call in [18] and in assay [10] was inactive.
`CCCCCCCCCCCCS(=O)(=O)Cl`: the activity change, negative = cytotoxicity is 2.74% [at 19 µM] in [1]; -0.178% [at 19 µM] in [8]; -16% [at 18.9 µM] in assay [15]; 19.7% [at 15.8 µM] in assay [9]; 2.87% [at 19 µM] in assay [12]; 5.87% [at 19 µM] in [14]. Further, the Potency in assay [2] is 14.6 µM (active). For the same compound, the activation in [3] was 1.48% [at 19 µM]; in assay [18], -0.481% [at 19 µM]; in assay [10] it was 8.04% [at 15.8 µM]; in [17], 0.0016% [at 11.8 µM]. In addition, the cAMP activity change in assay [6] is 2.12% [at 18.9 µM, stronger effect = higher value]. The results for the activity change, negative = inhibition in assay [7] and in assay [19] were -1.01% [at 19 µM] and -1.09% [at 18.9 µM], respectively. For the same compound, the viability change, negative = cytotoxic in assay [16] was -0.792% [at 15.8 µM]. Besides, in [11], the activity, negative = inhibition was -4.31% [at 10.5 µM]. In assay [13], the caspase activation is -0.157% [at 19 µM].
On to `O=C(NCc1ncc(C(F)(F)F)cc1Cl)c1c(Cl)cccc1Cl`, for which the Potency was 17.2 µM (active) in assay [1], 43.3 µM (active) in [2], 24.3 µM (active) in assay [19] and 19.3 µM (active) in [13]. Besides, the Potency entry in [3], in assay [6], in assay [8], in assay [20], in assay [16] and in assay [9] was “inactive” throughout. The Potency entry in assay [11], in assay [17], in assay [12] and in [14] was “inactive” each time. Further, the compound was called inactive in assay [18] and in assay [10].
